# Measured values from the supplement of paper PMC11417369.
# In all, about 25,000 sequences were measured (“ln(normalized median fluorescence intensity)”: median about 9.7, highest 2% from about 11 on). Many of the other results were omitted from the sample, so the highest values are more common in it than they were.
# Tested on: PfAP2-HC AP2 domain (GST-tagged)
# Assay: gcPBM binding intensity (ln(normalized median fluorescence intensity)); higher = stronger DNA binding
# Method in brief: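 An Agilent 4 × 180k array of primer-extended double-stranded 36-bp intergenic genomic probes, with negative controls, was incubated for 1 h with GST-tagged P. falciparum DNA-binding domains expressed in E. coli. Alexa488 anti-GST antibody detected bound protein, scanned at 488 nm. Binding intensity is the highest Masliner-normalised natural-log median intensity across replicate spots of either probe orientation.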
row,Sequence,gcPBM binding intensity (ln)
1,AACGCACGAGGACACACACACATATTTATATTTATA [CACACA_site6608],11.4
2,AAAAAAAAAGATCACACACACATAAATATAAACAAA [CACACA_site5285],10.9
3,AAACCAAGGCACAATAATTAAATAAATAAAATCATG [GTGCAC_negctrl_site574],9.58
4,TATTTCATAATAAATTGTACGCGTAGAAAACCATGA [XGTACX_site7506],9.99
5,TATACACGCGGACACACACACACACGCAAAAAAAAA [CACACA_site6377],10.5
6,ATAAAATGCGCAAACACACACAAAAAAAAGATATAT [CACACA_site6875],10.2
7,ACGATATTTTTGGTGACACACATATATATATATATA [CACACA_site126],9.8
8,AAAATATGTATGTAAAGTACTAATATACAAATTTTT [XGTACX_site5186],9.62
9,CACACGCACGAACACACACACACACGCGCACATATA [CACACA_site6304],11
10,TGGGAGCACAGACACACACACACACCGATATATATA [CACACA_site8001],11.3
11,AAAGATAAAAAAAGTACACACACACCGATATATATA [CACACA_site9006],10.6
12,GCCGCACCCAGATACGCACACAAGAAAAAAATATTC [CACACA_site3456],9.8
13,ATACAACAAAAATAAGCACACACAAATATACATACA [CACACA_site9201],10.8
14,TTTTTTTTTTATGGTACACACACGCGTATGGTTGCA [CACACA_site1876],10
15,AAAAATAAAAGGTGTGCACACAAAAATATATATATA [CACACA_site8507],10.5
16,TAAATACAGACATATACACACATATATATATATATA [CACACA_site4382],9.75
17,TGATAATAAGCATACACACACACACTAAAAAAAAAA [CACACA_site6478],10.9
18,AAATTGGGGCTTGTTACACACTTAGTGCGAGTTCTA [CACACA_site582],9.75
19,TATTATATAAAATATTTTATTATATCATCTTCTCTA [XGTACX_negctrl_site319],9.44
20,CAAATACACGGACACACACACACAAAAAAAAAAAAA [CACACA_site6385],11
21,AATGGTAATCCACATACACACACACCGACACATATA [CACACA_site8876],11.1
22,TTATAAATGAATAAATGTACAAAATATATATATATA [XGTACX_site8829],9.66
23,AAAAAAAAAAAACACACACACAAATACAAATACATA [CACACA_site415],11.5
24,AAGAAAATAAAAAATAAGCATAATATGATATGATAT [TGCATGCA_negctrl_site196],10.1

row,Sequence,gcPBM binding intensity (ln)
1,AGTATACGCAAACACACACACACAAAAAAAAAAAAA [CACACA_site426],11.2
2,AATATATATATATATACACACACACCGATATATATA [CACACA_site8158],11.2
3,AAAAAAAAAAAAAACACACACATACACCCAAAAATG [CACACA_site4223],10.3
4,CAAGAAACAGTGATACGTACACATATATATATATAT [XGTACX_site3229],9.91
5,CACCCCCACAGACACACACACACACCCATATATATA [CACACA_site364],10.6
6,ATTCTATATATATAAACACACAAATATTTTTATATA [CACACA_site1677],9.65
7,AATTTCAAATTGTATGTGCACATGTAGAAGTACTTT,9.85
8,CATTATAAGAGACACACACACATATATAAATATGTA [CACACA_site6621],10.9
9,AAATGTTCTTAAAAATGAATAATATATATATATATA [CACACA_negctrl_site796],9.41
10,TAAATAAATAAAAAAACACACATATATATATATATA [CACACA_site4029],10
11,ATAATTCATGTTTAGTGTACAAAAAATTAAAGCAAC [XGTACX_site8891],9.87
12,TTCTATATATAATATTGTACTTAATTATTTTATTTT [XGTACX_site2701],9.83
13,TGTTTTTAAAAAAAAAAAAAATCACACCGGCAGGTA [CACACA_negctrl_site1437],9.49
14,ATAAAAAAAAGAAAAACACACACATATATATATATA [CACACA_site8243],10.4
15,TTTTTTTTTTGATGTTGTACATATATACTATATAAT [XGTACX_site1332],9.65
16,CATTTGCCCAGGCACACACACATAAAAAGAAAAATA [CACACA_site356],10.2
17,AAAAAAAAAAGACACACACACACACTAATACATACA [CACACA_site6473],11.4
18,AAAGAAAGAAAGAATACACACACACCGATATATATA [CACACA_site9246],10.3
19,CTATTTCATAAACACACACACACAAACAAACATATA [CACACA_site8234],11.5
20,ACAAAACATATATTCTGTACATATATAATGGTGACT [XGTACX_site6796],9.77
21,TTTAAATAAAAATGGAGTACTCTAAAAAAAAAAAAA [XGTACX_site1233],9.37
22,TCAATAATAAAAAACACACACAAAAAAAAATAATTA [CACACA_site2798],10.2
23,AATATATGTATATCCACACACATATATATATATATA [CACACA_site1633],9.96
